Data from PubChem BioAssay (NCATS).
Several values for one entry are separate records, joined by “and”; a condition that tells them apart may be missing. Identical values can stand only once. Records with an inconclusive call do not appear. Activity calls are given as the source filed them. Unless noted, the call rests on the fitted dose curve; in most records, active means well fitted curve in the direction sought with a large enough effect; inconclusive means small, poorly fitted or top-dose-only effect, or another doubt; inactive means no such curve, though single readings can be large; an effect the other way counts as inactive or inconclusive.

Assays:
[1] = molecular target: Thyroid hormone receptor beta (Homo sapiens) (UniProt P10828); assay: qHTS assay for small molecule antagonists of thyroid hormone receptor beta signaling (AID 588547; active means well fitted inhibition curve with a large enough effect in the signal ratio, with a control signal flat, not every such curve was filed as active; the % refers to the signal ratio;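 further: cells stimulated with 0.4 nM T3 agonist during compound exposure; on the % scale 0 is the no-effect control and ±100 the full control effect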); conditions: TR-UAS-bla HEK293, beta-lactamase ratio, antagonist mode, 18 h
How it was run: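 TR-UAS-bla GripTite HEK293 cells in 2% charcoal/dextran FBS medium were preincubated 4 h at 37 C, given compound (0.59 nM to 92 uM) plus 0.4 nM T3 (final) for 18 h, then CCF4 for 2 h at RT; Hill fit gave IC50.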

[2] = qHTS assay for small molecule activators of the p53 signaling pathway (AID 651743; active means well fitted activation curve with a large enough effect in the signal ratio, not every such curve was filed as active; the % refers to the signal ratio; further: % of control where 0% means no effect); conditions: HCT-116 p53RE-bla, beta-lactamase FRET ratio, 16 h; activation: stronger effect = higher value
How it was run: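 Agonist-mode quantitative HTS in HCT-116 cells carrying a p53-response-element beta-lactamase reporter; 16 h compound treatment at 37 C, then FRET substrate loading for 2 h at room temperature and fluorescence read.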

[3] = qHTS assay for small molecule activators of the nuclear factor-kappa B (NF-kB) signaling pathway (AID 651749; active means well fitted activation curve with a large enough effect in the signal ratio; the % refers to the signal ratio; further: % of control where 0% means no effect); conditions: NF-kB-bla ME-180 cells, beta-lactamase FRET ratio, 16 h; activation: stronger effect = higher value
How it was run: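 Human ME-180 cervical cells with an NF-kB-bla construct; compounds added via 23 nL pin transfer, DMSO as vehicle; incubation 16 hr. Reporter activity measured by FRET disruption.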

[4] = qHTS assay for small molecule disruptors of the mitochondrial membrane potential - 1 hr assay (AID 651754; calls by dose curve; further: on the % scale 0 is the no-effect control and ±100 the full control effect; nearly all actives have a fitted effect of over 35% in size)
How it was run: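 Loss of mitochondrial potential shifts the cationic dye from red mitochondrial aggregates to green cytoplasmic monomers. Cells (HepG2) are treated with compound for 1 hr before a 30 min dye incubation at 37C.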

[5] = qHTS assay for small molecule disruptors of the mitochondrial membrane potential - 5 hr assay (AID 651755; calls by dose curve; further: on the % scale 0 is the no-effect control and ±100 the full control effect; nearly all actives have a fitted effect of over 40% in size)
How it was run: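 Seed HepG2 overnight, add compound, incubate 5 hr at 37C and 5% CO2, stain 30 min with Mito-MPS, then measure monomer (490/535 nm) and aggregate (540/590 nm) fluorescence.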

[6] = molecular target: Tumor necrosis factor (Homo sapiens) (UniProt P01375); assay: qHTS assay to identify small molecules that stimulate Tumor Necrosis Factor-alpha (TNF-alpha) secretion (AID 651757; active means well fitted curve in the direction sought with a large enough effect in the signal ratio; the % refers to the signal ratio; further: 0% is about no effect)
How it was run: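 Human monocytic THP-1 cells are plated, treated with compound and held at 37 C for 17 hrs. Labeled anti-TNF-alpha antibody mixture is then added; after 3 hr at room temperature, TR-FRET signal reports secreted TNF-alpha.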

[7] = qHTS assay for environmental chemicals that activate the Aryl hydrocarbon Receptor (AhR) signaling pathway (AID 651777); conditions: 1A2-DRE human hepatoma cells, luciferase, 24 h; activation: stronger effect = higher value; further: % of control where 0% means no effect; nearly all actives have a fitted effect of over 15% in size
How it was run: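 Luminescence (One-Glo, 30 min, room temperature) reports AhR-driven luciferase in stably transfected human hepatoma cells bearing DRE and CYP1A2 promoter. Cells (1,200/well) were treated with compound for 24 hr at 37 C in qHTS format.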

[8] = molecular target: Peroxisome proliferator-activated receptor alpha (Homo sapiens) (UniProt Q07869); assay: qHTS assay for small molecule agonists of the peroxisome proliferator-activated receptor alpha (PPARalpha) signaling pathway (AID 651778); conditions: PathHunter PPARalpha complementation, chemiluminescence, 6 h; stronger effect = higher value; further: % of control where 0% means no effect
How it was run: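 Cells plated at 2,000/well and held overnight at 37 C, 5% CO2, then compound added by pin tool for 6 hr; after PathHunter detection reagent and 60 min at room temperature, chemiluminescence from enzyme complementation was read.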

[9] = molecular target: Nuclear receptor ROR-gamma (Homo sapiens) (UniProt P51449); assay: qHTS assay for small molecule antagonists of the retinoid-related orphan receptor gamma (ROR-gamma) signaling pathway (AID 651802);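 further: CHO cells with doxycycline-induced ROR-gamma expression; on the % scale 0 is the no-effect control and ±100 the full control effect; nearly all actives have a fitted effect of over 60% in size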
How it was run: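 Steps: cells dispensed; compound or DMSO transferred by pin tool; doxycycline added to induce the ROR response element-driven luciferase; plates held 16hr at 37C; ONE-Glo added and luminescence measured.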

[10] = qHTS assay for small molecule agonists of the antioxidant response element (ARE) signaling pathway measured by Nrf2-dependant transcriptional activity (AID 720636; active means well fitted curve in the direction sought with a large enough effect in the repeat runs; an effect the other way counts as inactive or inconclusive; further: % of control where 0% means no effect)
How it was run: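 Nrf2-dependent transcription read as ONE-Glo luciferase signal from ARE-luc HepG2 reporter cells after 16 hr compound treatment at 37 C, 5% CO2, in assay medium with 1% dialyzed FBS.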

[11] = qHTS assay for small molecule antagonists of the retinoid-related orphan receptor gamma (ROR-gamma) signaling pathway - cell viability counter screen (AID 720652; active means well fitted curve in the direction sought with a large enough effect in the repeat runs; an effect the other way counts as inactive or inconclusive;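 further: CHO reporter cells with doxycycline-induced ROR-gamma expression; compound exposure lasted 16 hr before ATP read; on the % scale 0 is the no-effect control and ±100 the full control effect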)
How it was run: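 Steps: seed CHO cells bearing TET-inducible ROR and ROR response element-luciferase; rest 5 hr at 37 C; add compound, then doxycycline; incubate 16 hr; add CellTiter-Glo and read luminescence as ATP-based viability.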

[12] = qHTS assay for small molecule agonists of the antioxidant response element (ARE) signaling pathway measured by Nrf2-dependant transcriptional activity - cell viability counter screen (AID 720653; active means well fitted curve in the direction sought with a large enough effect in the repeat runs; an effect the other way counts as inactive or inconclusive; further: on the % scale 0 is the no-effect control and ±100 the full control effect); conditions: ARE-bla HepG2 viability, CellTiter-Glo ATP luminescence, 16 h; max response: stronger effect = lower value
How it was run: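 ARE-bla HepG2 cells (2,000/well) rested 5 hrs at 37C/5% CO2, then exposed to compounds in DMSO for 16 hrs. Viability was read in the same wells as intracellular ATP by luminescence, 30 min at room temperature after reagent addition.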

[13] = qHTS assay for cell viability of HEK293 cells (AID 743288); conditions: ATP luminescence (CellTiter-Glo), 18 h; max response: stronger effect = lower value; further: on the % scale 0 is the no-effect control and ±100 the full control effect; nearly all actives have a fitted effect of over 50% in size
How it was run: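 Quantitative high-throughput screen: compounds were pinned onto parental HEK293 cells (2,000 per well) after a minimum 5 h settling at 37 C, incubated 18 h at 37 C, and intracellular ATP measured by luciferase luminescence.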

[14] = qHTS assay for cell viability of the p53RE-bla HCT-116 cell line (AID 743292); further: on the % scale 0 is the no-effect control and ±100 the full control effect; nearly all actives have a fitted effect of over 55% in size
How it was run: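 ATP-based luminescent viability (CellTiter-Glo, 30 min RT) after 16 h compound treatment at 37 C of p53RE-bla HCT-116 cells, seeded at 4,000 cells/well and rested 5 h before dosing.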

[15] = qHTS for Inhibitors of the Functional Ribonucleoprotein Complex (vRNP) of Lassa (LASV) Arenavirus: LASV Primary Screen - GLuc reporter signal (AID 1347082; calls by dose curve; tested in HEK293 reporter line; further: on the % scale 0 is the no-effect control and ±100 the full control effect; nearly all actives have a fitted effect of over 60% in size)
[16] = qHTS for Inhibitors of the Functional Ribonucleoprotein Complex (vRNP) of Lassa (LASV) Arenavirus: Viability assay - alamar blue signal for LASV Primary Screen (AID 1347083; calls by dose curve; tested in HEK293 reporter line; further: on the % scale 0 is the no-effect control and ±100 the full control effect; nearly all actives have a fitted effect of over 80% in size)
[17] = qHTS for Inhibitors of the Functional Ribonucleoprotein Complex (vRNP) of Lymphocytic Choriomeningitis Arenaviruses (LCMV): Viability assay - alamar blue signal for LCMV Primary Screen (AID 1347085; calls by dose curve; tested in HEK293 reporter line; further: on the % scale 0 is the no-effect control and ±100 the full control effect; nearly all actives have a fitted effect of over 80% in size)
[18] = molecular target: Nucleoprotein (Lymphocytic choriomeningitis virus (strain Armstrong)) (UniProt P09992); assay: qHTS for Inhibitors of the Functional Ribonucleoprotein Complex (vRNP) of Lymphocytic Choriomeningitis Arenaviruses (LCMV): LCMV Primary Screen - GLuc reporter signal (AID 1347086; calls by dose curve; further: on the % scale 0 is the no-effect control and ±100 the full control effect; nearly all actives have a fitted effect of over 70% in size)
[19] = Primary qHTS for Huh7 cytotoxicity: counterscreen for inhibitors of MERS-S pseudotyped particle cell entry (AID 1479147; calls by dose curve; further: on the % scale 0 is the no-effect control and ±100 the full control effect); conditions: outcome: dose series up to 57.1 µM unless noted
[20] = Primary qHTS for inhibitors of MERS-S pseudo-typed particle cell entry (AID 1479149; calls by dose curve; further: nearly all actives have a fitted effect of over 60% in size)
[21] = Primary qHTS for Vero E6 cytotoxicity: counterscreen for inhibitors of SARS-S pseudo-typed particle cell entry (AID 1479150; calls by dose curve; further: on the % scale 0 is the no-effect control and ±100 the full control effect); conditions: outcome: dose series up to 57.1 µM unless noted
[22] = Cytotoxicity counterscreen for inhibitors of SARS-CoV-2 cell entry (AID 1645845; calls by dose curve; further: nearly all actives have a fitted effect of over 50% in size)
How it was run: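 After a 15 min room-temperature ATPLite 1step step, luminescence reflected ATP remaining in HEK293-ACE2 cells exposed to compound for 1 h plus 48 h at 37 C, with percent activity set by cell and no-cell controls.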

[23] = Primary qHTS to identify inhibitors of SARS-CoV-2 cell entry (AID 1645846; calls by dose curve; further: nearly all actives have a fitted effect of over 45% in size); conditions: activity change, negative = inhibition: at 57.1 µM (top of the series) unless noted
How it was run: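 Data are normalized to wells receiving SARS-CoV-2-S pseudoparticles and those given bald particles. Entry signal was luciferase luminescence in stable hACE2 Expi293F cells, 48 hr post-infection, after 1 hr compound pretreatment.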

[24] = molecular target: Glutathione peroxidase 1 (Homo sapiens) (UniProt P07203); assay: Primary qHTS Assay for Inhibitors of Recombinant Selenoprotein Glutathione Peroxidase 1 (GPX1) (AID 1845191); further: nearly all actives have a fitted effect of over 65% in size
How it was run: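 GPX1 10 nM, GR 100 nM, GSH 1 mM, NADPH 0.5 mM, CHP 0.5 mM (final). 30-min cpd preincubation, RT. Ex340/Em450 read t=0, t=15 min.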

[25] = molecular target: Phospholipid hydroperoxide glutathione peroxidase GPX4 (Homo sapiens) (UniProt P36969); assay: Primary qHTS Assay for Inhibitors of Recombinant Selenoprotein Glutathione Peroxidase 4 (GPX4) (AID 1845192); further: nearly all actives have a fitted effect of over 65% in size
How it was run: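 qHTS, GR-coupled: GPX4 200 nM + cpd 30 min RT → GSH 1 mM, NADPH 0.5 mM, GR 100 nM → CHP 0.5 mM start; fluor 340/450 at t0 and t15 min; no-enzyme wells as control.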

[26] = molecular target: Nuclear receptor subfamily 1 group I member 2 (Rattus norvegicus) (UniProt Q9R1A7); assay: qHTS assay for small molecule activators of the rat pregnane X receptor (rPXR) signaling pathway (AID 651751; call rule not given here; further: 0% is about no effect); conditions: rPXR reporter cells, luciferase (One-Glo), 24 h
[27] = qHTS assay for small molecule activators of the human pregnane X receptor (PXR) signaling pathway (AID 720659; call rule not given here; further: 0% is about no effect)

Chain of Thyroid hormone receptor beta (Homo sapiens) (P10828 whole entry, looked up): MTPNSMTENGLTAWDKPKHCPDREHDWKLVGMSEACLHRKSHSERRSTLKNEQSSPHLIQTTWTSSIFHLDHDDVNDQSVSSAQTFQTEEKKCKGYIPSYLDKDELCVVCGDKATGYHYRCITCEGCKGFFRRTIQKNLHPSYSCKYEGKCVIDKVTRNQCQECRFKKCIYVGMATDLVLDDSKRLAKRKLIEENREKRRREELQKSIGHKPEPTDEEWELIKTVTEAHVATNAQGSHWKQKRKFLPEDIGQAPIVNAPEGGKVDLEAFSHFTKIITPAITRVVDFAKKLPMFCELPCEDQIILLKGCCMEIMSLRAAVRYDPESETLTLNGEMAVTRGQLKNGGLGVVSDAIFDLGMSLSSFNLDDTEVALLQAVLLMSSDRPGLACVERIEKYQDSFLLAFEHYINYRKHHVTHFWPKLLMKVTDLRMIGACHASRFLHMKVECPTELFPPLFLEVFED
Chain of Peroxisome proliferator-activated receptor alpha (Homo sapiens) (Q07869 whole entry, looked up): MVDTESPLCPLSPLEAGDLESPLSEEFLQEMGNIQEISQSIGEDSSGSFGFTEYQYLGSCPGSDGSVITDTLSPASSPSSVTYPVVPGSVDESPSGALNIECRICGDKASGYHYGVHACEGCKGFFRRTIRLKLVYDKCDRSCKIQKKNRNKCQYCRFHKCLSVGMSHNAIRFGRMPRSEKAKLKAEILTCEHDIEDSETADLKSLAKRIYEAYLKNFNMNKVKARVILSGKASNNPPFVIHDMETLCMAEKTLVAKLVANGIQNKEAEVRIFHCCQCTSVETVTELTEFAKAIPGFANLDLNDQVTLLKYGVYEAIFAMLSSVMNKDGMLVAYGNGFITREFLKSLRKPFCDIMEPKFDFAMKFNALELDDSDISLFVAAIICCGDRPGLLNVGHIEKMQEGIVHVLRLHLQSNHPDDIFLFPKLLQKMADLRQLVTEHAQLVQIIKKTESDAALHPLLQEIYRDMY
Chain of Nuclear receptor subfamily 1 group I member 2 (Rattus norvegicus) (Q9R1A7 whole entry, looked up): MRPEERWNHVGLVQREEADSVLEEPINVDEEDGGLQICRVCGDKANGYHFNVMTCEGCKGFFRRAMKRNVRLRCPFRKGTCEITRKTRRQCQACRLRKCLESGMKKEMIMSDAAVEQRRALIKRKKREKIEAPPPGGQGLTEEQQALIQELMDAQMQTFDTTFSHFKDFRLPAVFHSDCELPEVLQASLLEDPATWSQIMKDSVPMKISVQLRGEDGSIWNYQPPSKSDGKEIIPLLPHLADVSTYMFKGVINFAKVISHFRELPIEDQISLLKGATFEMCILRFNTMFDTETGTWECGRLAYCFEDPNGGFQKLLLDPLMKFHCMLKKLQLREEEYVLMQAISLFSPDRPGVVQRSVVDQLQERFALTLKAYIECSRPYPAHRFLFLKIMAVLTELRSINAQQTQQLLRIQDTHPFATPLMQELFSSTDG
Chain of Nuclear receptor ROR-gamma (Homo sapiens) (P51449 whole entry, looked up): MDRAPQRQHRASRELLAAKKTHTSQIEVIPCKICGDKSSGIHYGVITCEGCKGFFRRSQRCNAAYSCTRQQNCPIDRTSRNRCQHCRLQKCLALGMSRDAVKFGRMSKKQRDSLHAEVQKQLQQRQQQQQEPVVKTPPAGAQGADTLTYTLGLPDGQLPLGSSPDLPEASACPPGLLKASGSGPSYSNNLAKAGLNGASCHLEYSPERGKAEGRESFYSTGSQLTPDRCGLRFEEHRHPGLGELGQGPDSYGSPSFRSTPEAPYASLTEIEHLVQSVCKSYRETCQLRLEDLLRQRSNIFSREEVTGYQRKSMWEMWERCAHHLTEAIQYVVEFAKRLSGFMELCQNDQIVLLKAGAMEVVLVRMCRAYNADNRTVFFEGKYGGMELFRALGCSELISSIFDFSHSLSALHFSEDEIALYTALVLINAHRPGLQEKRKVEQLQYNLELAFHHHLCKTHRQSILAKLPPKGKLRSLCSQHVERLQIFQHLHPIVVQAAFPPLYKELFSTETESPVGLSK
Chain of Nucleoprotein (Lymphocytic choriomeningitis virus (strain Armstrong)) (P09992 whole entry, looked up): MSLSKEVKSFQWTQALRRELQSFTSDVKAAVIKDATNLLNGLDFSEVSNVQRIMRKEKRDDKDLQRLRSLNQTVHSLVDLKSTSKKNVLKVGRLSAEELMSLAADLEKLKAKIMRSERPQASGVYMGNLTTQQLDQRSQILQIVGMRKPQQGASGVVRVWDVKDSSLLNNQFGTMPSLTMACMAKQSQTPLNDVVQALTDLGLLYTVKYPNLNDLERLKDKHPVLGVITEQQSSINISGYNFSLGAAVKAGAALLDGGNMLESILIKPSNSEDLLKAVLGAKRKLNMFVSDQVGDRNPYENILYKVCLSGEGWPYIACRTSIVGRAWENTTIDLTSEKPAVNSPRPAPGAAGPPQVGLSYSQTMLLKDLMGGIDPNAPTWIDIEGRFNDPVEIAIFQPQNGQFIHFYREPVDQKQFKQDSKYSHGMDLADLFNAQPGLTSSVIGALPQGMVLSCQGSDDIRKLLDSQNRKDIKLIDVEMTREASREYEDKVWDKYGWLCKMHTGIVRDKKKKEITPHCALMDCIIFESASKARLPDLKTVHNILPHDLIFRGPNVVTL
Chain of Tumor necrosis factor (Homo sapiens) (P01375 whole entry, looked up): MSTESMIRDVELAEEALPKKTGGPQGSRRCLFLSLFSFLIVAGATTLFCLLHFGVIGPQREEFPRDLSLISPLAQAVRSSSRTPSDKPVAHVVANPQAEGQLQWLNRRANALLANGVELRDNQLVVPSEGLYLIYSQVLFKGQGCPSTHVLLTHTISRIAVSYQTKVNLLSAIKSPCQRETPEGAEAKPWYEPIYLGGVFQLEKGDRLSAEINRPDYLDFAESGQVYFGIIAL
Chain of Phospholipid hydroperoxide glutathione peroxidase GPX4 (Homo sapiens) (P36969 whole entry, looked up): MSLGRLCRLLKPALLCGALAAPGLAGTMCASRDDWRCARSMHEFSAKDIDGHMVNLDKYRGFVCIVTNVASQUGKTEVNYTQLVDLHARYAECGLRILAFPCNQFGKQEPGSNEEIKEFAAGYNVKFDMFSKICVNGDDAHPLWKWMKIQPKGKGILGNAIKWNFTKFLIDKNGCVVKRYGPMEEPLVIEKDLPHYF
Chain of Glutathione peroxidase 1 (Homo sapiens) (P07203 whole entry, looked up): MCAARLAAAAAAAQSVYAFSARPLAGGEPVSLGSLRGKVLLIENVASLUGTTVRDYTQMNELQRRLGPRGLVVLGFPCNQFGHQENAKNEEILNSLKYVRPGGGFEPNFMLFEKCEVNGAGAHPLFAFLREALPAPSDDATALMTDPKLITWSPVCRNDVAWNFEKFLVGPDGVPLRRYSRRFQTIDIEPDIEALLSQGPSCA

Cc1ccccc1O
-10.9% [at 114 µM]: activity change, negative = inhibition [23]
inactive: activity change % (negative = inhibition) [1] -12.9% and -0.275% | activation [2] -4.62% and -1.52% | activation [3] 0.871% and 6.75% | Potency [4] | Potency [5] | outcome [6] | activation [7] -0.175% and -0.566% | max response [8] -1.66% and -0.689% | Potency [9] | Potency [10] | outcome [11] | max response [12] -2.37% and 9.1% | max response [13] -5.04% and -4.42% | outcome [14] | Potency [15] | Potency [16] | Potency [17] | Potency [18] | outcome [19] | Potency [20] | outcome [21] | Potency [22] | Potency [24] | Potency [25] | max response [26] 0.289% and -3.94% | outcome [27]
